# Source: PubChem BioAssay (Broad Institute)
# PglD inh: inhibitors of Campylobacter jejuni PglD acetyltransferase; purified PglD enzyme, DTNB colorimetric CoA detection; inhibition, % at 12.5 µM; 360,000 compounds, 0.098% hits; in the data active = inhibition above about 16%, passing the limit was not always enough
# miR-122 sensor: blocks miR-122 activity in Huh7 sensor cells | Huh7 miR-122 Renilla luciferase sensor, 48 h; neutral wells = 0, positive control = 100 | 340,000 compounds, 0.3% hits | activation (reporter increase), % at 12.5 µM;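 active = mean replicate activation score at least 90 and every replicate individually at or above 90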;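 note: higher luciferase means less miR-122 activity so hits act as miR-122 inhibitors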
# C2C12 statin: protects C2C12 myotubes from simvastatin toxicity. rescue of ATP level, % at 7.49 µM. ATP luminescence, 48 h; scaled: DMSO 0, geranylgeraniol control 100. 330,000 compounds, 0.78% hits. AID 602340;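 active = mean ATP rescue above about 67%, or every replicate alone reaching that limit, limit read from the data, passing the limit was not always enough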;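 note: myotubes were challenged with 10 µM simvastatin during compound exposure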
# NSD2 HMT inh: blocks human histone methyltransferase NSD2; 310,000 compounds, 0.54% hits; NSD2 peptide methylation, AlphaScreen, 120 min; inhibition, % at 12.5 µM; AID 743445; O96028; in the data active = inhibition above about 50%
# Target sequence (O96028 whole entry, looked up): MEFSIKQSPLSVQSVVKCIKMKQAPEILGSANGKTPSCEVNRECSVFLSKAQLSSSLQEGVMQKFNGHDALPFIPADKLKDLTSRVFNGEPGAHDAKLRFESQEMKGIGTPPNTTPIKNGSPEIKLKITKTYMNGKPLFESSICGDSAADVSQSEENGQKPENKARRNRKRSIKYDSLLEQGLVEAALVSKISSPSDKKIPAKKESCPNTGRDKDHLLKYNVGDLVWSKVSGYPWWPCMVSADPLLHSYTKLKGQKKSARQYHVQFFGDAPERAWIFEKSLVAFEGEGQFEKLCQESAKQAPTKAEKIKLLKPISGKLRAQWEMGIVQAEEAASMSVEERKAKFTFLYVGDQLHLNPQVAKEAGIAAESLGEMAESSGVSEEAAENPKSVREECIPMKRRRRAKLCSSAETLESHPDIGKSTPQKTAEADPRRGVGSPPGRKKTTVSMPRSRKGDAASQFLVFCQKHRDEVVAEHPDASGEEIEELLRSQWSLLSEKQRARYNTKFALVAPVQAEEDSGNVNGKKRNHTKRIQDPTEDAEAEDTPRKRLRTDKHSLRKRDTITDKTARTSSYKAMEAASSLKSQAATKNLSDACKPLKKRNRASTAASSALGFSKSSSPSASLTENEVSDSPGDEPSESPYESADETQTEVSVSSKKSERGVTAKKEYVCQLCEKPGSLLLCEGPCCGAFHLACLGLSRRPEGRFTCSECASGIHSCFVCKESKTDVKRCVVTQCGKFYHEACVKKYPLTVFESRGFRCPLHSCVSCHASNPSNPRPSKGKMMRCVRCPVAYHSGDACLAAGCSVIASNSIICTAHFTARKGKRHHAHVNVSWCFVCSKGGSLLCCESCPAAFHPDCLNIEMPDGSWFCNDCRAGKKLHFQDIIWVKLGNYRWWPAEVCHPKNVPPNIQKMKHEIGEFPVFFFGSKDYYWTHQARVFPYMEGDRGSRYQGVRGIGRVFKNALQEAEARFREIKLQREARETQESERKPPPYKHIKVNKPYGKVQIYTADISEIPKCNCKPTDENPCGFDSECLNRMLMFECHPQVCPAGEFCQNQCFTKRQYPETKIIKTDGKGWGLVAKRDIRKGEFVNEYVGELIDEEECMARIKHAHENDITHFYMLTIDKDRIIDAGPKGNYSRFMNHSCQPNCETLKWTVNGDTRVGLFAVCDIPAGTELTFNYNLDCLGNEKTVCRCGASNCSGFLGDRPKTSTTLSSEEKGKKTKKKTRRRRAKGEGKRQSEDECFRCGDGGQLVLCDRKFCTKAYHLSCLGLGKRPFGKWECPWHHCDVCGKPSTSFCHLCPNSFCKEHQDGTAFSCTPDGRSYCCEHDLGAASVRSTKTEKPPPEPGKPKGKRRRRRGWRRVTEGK
# Active calls of the source: *; . = not tested or not shown; ! = not active in a repeat; [ ] = remark or other dose. An excerpt weighted towards active compounds, which were near 1.2% of everything screened.
SMILES,PglD inh,miR-122 sensor,C2C12 statin,NSD2 HMT inh
COc1ccccc1NC(=O)CCCc1nc(-c2ccc(OC)c(OC)c2)no1,1,-1,-3,.
COc1ccc(CCN2C(=O)C3C(C2=O)C2C=CC3C23CC3)cc1OC (configuration not stated),-4,2,118*,-9
CO[C@H]1CN(C)C(=O)c2cc(NS(=O)(=O)c3ccccc3C)ccc2OC[C@H](C)NC[C@H]1C,1,-2[16.7 µM],-11,.
O=C(N[C@@H]1CC[C@@H](CCNC(=O)c2ccccc2F)O[C@@H]1CO)c1cnccn1,-3,.,1,.
Cc1ccc(S(=O)(=O)Nc2cccc3c2O[C@@H](CN(C)Cc2ccc(C(F)(F)F)cc2)[C@H](C)CN([C@@H](C)CO)C3=O)cc1,0,54[16.7 µM],78*,.
Fc1ccccc1NC(=S)NCCc1ccccc1,10,25,156*,-4
COc1ccc(NC(=O)Nc2ccc3c(c2)CC(=O)N([C@@H](C)CO)C[C@@H](C)[C@@H](CN(C)S(=O)(=O)c2cn(C)cn2)O3)cc1,7,-1[16.7 µM],19,.
O=S(=O)(NCc1ccncc1)c1ccc(F)cc1F,.,.,.,-5
CO[C@@H]1CN(C)C(=O)c2ccc(NS(C)(=O)=O)cc2OC[C@@H](C)N(CC2CCCCC2)C[C@H]1C,.,.,6,.
Cc1cc(C)cc(C(=O)Oc2coc(CSc3nnc(NC(=O)C4CC4)s3)cc2=O)c1,.,.,.,8
CO[C@@H]1CN(C)C(=O)c2ccc(NS(C)(=O)=O)cc2OC[C@H](C)N(Cc2cncnc2)C[C@H]1C,7,-11[16.7 µM],-5,.
CO[C@H]1CN(C)C(=O)c2ccc(NS(=O)(=O)c3ccccc3)cc2OC[C@H](C)N(C(=O)NC(C)C)C[C@H]1C,2,2[16.7 µM],-2,.
NC(=O)C1CCN(C2=C(Cl)C(=O)c3ccccc3C2=O)CC1,2,-70,-61,88*
O=C1CCCC2=C1C(c1cccs1)Nc1ccc3ncccc3c12 (configuration not stated),0,-3,139*,-2
CCc1ccc(NC(=O)CN2CCc3ccccc3C2)cc1,-4,265*,0,3
O=C(Nc1ccccc1)NC1(C(=O)NCCCN2CCOCC2)CCCCC1,4,-5,102*,3
COC(=O)c1c(NC(C)=O)sc(Cc2ccccc2)c1C,-1,153*,11,4
COc1cc(N)c(Cc2nccc3cc(OC)c(OC)cc23)cc1OC,.,2,23,6
CNC[C@H]1OCCCC[C@H](C)Oc2ccc(NS(=O)(=O)c3ccccc3)cc2C(=O)N([C@H](C)CO)C[C@@H]1C,.,-3[16.7 µM],15,.
Fc1ccccc1COc1ccc(-c2nnn(Cc3ccccc3F)n2)cc1,-2,3,120*,.
CNC[C@H]1Oc2cc(-c3ccncc3)ccc2S(=O)(=O)N([C@H](C)CO)C[C@@H]1C,.,3[16.7 µM],7,.
C[C@H](CO)N1C[C@H](C)[C@H](CN(C)C(=O)NC2CCCCC2)OCCCC[C@H](C)Oc2ccc(NC(=O)Nc3cccc4ccccc34)cc2C1=O,-2,4[16.7 µM],137*,.
CCCCNC(=O)C1(C)CCCCN1Cc1ccc(-c2ccccc2)cc1 (configuration not stated),0,1,19,4
O=C(O)c1ccc(C(=O)c2ccc3c(c2)C(=O)N(Cc2ccco2)C3=O)cc1,8,-5,110*,3
C[C@H](CO)N1C[C@H](C)[C@@H](CN(C)Cc2ccc(Cl)c(Cl)c2)Oc2c(NC(=O)c3ccncc3)cccc2C1=O,-2,106*![16.7 µM],14,.
SMILES,PglD inh,miR-122 sensor,C2C12 statin,NSD2 HMT inh
O=C(O)c1cccc(Nc2c([N+](=O)[O-])c(=O)oc3ccccc23)c1,0,3,6,.
CC(C)c1cn(CC[C@@H]2CC[C@H](NC(=O)c3cccc(F)c3)[C@@H](CO)O2)nn1,0,-22[16.7 µM],17,.
COC(=O)C1CC23C=CCN4CCC5(c6ccccc6NC15C2C)C43 (configuration not stated),-12,148*,-140,4
CC(C(=O)NCc1ccccc1)N1C(=O)CN(C)C(=O)c2ccccc21 (configuration not stated),2,-6,89*,-5
C[C@@H]1CN([C@@H](C)CO)C(=O)c2cc(NS(=O)(=O)c3ccc(Cl)cc3)ccc2O[C@@H](C)CCCCO[C@@H]1CN(C)C(=O)Nc1cccc2ccccc12,0,14[16.7 µM],142*,.
O=C(COc1cccc(-n2cnnn2)c1)N1CCOCC1,8,-2,-2,-2
Nc1nc2ccc(-c3nc4ccccc4o3)cc2s1,0,-4,75*,0
Cc1noc(C)c1NC(=O)Nc1ccc2c(c1)C(=O)N([C@H](C)CO)C[C@H](C)[C@H](CN(C)S(=O)(=O)c1ccccc1)OCCCC[C@H](C)O2,-3,-4[16.7 µM],.,.
CCOc1ccc(N(CC(=O)NCc2ccco2)S(=O)(=O)c2ccc(OC)c(OC)c2)cc1,4,7,108*,-3
CCc1nnc(NC(=O)Cn2c(=O)oc3ccccc32)s1,-1,4,140*,-5
CCC(=O)N(C)C[C@@H]1Oc2cc(C#Cc3ccncc3)ccc2S(=O)(=O)N([C@@H](C)CO)C[C@@H]1C,2,1[16.7 µM],16,.
O=C(Nc1cccs1)NC1CCCC1,5,6,109*,-2
O=C(NCC[C@H]1CC[C@@H](NS(=O)(=O)c2cccc(F)c2)[C@H](CO)O1)C1CC1,0,7[16.7 µM],0,.
C[C@@H]1CN([C@H](C)CO)C(=O)c2cccc(NC(=O)c3cnccn3)c2O[C@H]1CN(C)S(=O)(=O)c1ccccc1,.,5[16.7 µM],-40,.
Cc1ccc(CN2[C@@H]3c4ccccc4C[C@@H]3OCCS2(=O)=O)cc1,2,1,13,.
Cc1cc(=O)[nH]c(SCC2(O)C3CC4CC(C3)CC2C4)n1 (configuration not stated),-2,62,113*,-1
CC(C)(C)c1cc(C(=O)NNc2cccc(Cl)c2)n(Cc2ccccc2)n1,4,126*,61,-4
COc1ccc(S(=O)(=O)N(C)C[C@@H]2OCc3cn(nn3)CCCC(=O)N([C@@H](C)CO)C[C@@H]2C)cc1,3,4[16.7 µM],4,.
O=C(NCC[C@@H]1CC[C@H](NC(=O)c2cccnc2)[C@H](CO)O1)Nc1ccc(C(F)(F)F)cc1,-8,.,-28,.
COc1ccc(CN(C)C[C@@H]2Oc3ccc(NC(=O)Nc4ccc(C(F)(F)F)cc4)cc3C(=O)N([C@H](C)CO)C[C@@H]2C)cc1,-6,-8[16.7 µM],-8,.
Cc1ccnc2nc(C(=O)OCCOc3ccccc3)nn12,0,-3,-4,-1
COc1c(S(=O)(=O)NCCCn2ccnc2)ccc(Cl)c1Cl,-1,125*,4,.
